PrPC TRFRET = inhibitors of human cell surface prion protein PrPC. P04156. TR-FRET read-out. inhibition, % at 13.8 µM. 0.43% of 370,000 active; in the data active = inhibition above about 24%; also: 0% = median of the test wells and 100% = reference compound wells
FBA Mtb inh = inhibits M. tuberculosis FBA enzyme | P9WQA3 | AID 588726 | purified M. tuberculosis FBA, fluorescence read-out | 2.3% of 360,000 active | inhibition, % at 1 µM;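 also: 0% = vehicle and 100% = reference inhibitor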
Target sequence (P9WQA3 whole entry, looked up): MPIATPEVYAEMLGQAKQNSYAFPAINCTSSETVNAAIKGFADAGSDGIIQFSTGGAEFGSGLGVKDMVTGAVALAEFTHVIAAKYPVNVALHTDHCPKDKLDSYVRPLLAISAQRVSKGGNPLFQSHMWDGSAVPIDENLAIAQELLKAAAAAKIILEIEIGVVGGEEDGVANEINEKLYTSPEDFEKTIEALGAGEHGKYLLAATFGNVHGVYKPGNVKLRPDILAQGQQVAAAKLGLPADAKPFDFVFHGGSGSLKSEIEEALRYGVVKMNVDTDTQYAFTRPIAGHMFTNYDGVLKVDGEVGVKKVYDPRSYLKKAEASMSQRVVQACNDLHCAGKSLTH
PrP 5UTR inh = suppresses PrP 5' UTR mRNA reporter expression. cell-based PrP 5' UTR mRNA reporter, plate reader. inhibition, % (no concentration beside the values). 0.35% of 340,000 active. AID 488862; in the data active = inhibition above about 52%; also: 0 = median of the neutral control wells
BJeLR lethal = kills HRASV12-expressing BJeLR cells | BJeLR (HRASV12) viability, CellTiter-Glo ATP luminescence, 48 h | inhibition, % (test concentration not listed) | 0.17% of 300,000 active; in the data active = inhibition above about 50%
PfHsp40 yeast = compounds rescuing yeast from Plasmodium falciparum HSP40 toxicity | S. cerevisiae expressing PfHsp40, growth rescue, ATP luminescence | growth rescue, % at 12.5 µM | 0.68% of 340,000 active | AID 504582; in the data active = growth rescue above about 28%, passing the limit was not always enough;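 also: yeast W303a lacking pdr1 and pdr3 grown in galactose medium; growth measured after three days at 30 °C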
GDH-TPI counter-1 = inhibits GDH-TPI coupling enzymes, artifact for Mtb FBA screen; inhibition, % at 4.8 µM; 1.2% of 360,000 active; GDH-TPI coupled enzyme counterscreen, NADH absorbance; in the data active = inhibition above about 30%;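 also: 0% = DMSO wells and 100% = wells lacking the enzyme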
Mtb FBA confirm = Mtb FBA inhibition, confirmed; shares compounds with FBA Mtb inh; purified M. tuberculosis FBA, fluorescence read-out; inhibition, % at 1 µM; 78% of 5,600 active; AID 651616;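 also: 0% = vehicle wells and 100% = reference inhibitor wells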
GDH-TPI counter-2 = inhibits GDH-TPI coupling enzymes, flagging Mtb FBA hits; GDH-TPI coupled enzyme counterscreen, fluorescence; shares compounds with FBA Mtb inh; inhibition, % at 1 µM; 81% of 5,600 active; in the data active = inhibition above about 10%
GDH-TPI dose = counter-screen for M. tuberculosis FBA inhibitors: GDH-TPI dose response. shares compounds with FBA Mtb inh. GDH-TPI coupled enzyme assay, fluorescence, artifact counterscreen. IC50, µM. 79% of 170 active. AID 652145; call rule not given here
* marks the source's active call; other numbers are inactive results. This is a sample that favours compounds with a hit; in the whole collection about 4.5% have one here. Rule as the data show it, unless noted: active = inhibition above about 27%; inactive = the rest.

What do the screens show for `CC(=O)C1=C(c2ccccc2)NC(=O)NC1c1ccccc1` (stereo not given)?
PrPC TRFRET: -2; FBA Mtb inh: 1; PrP 5UTR inh: -42; BJeLR lethal: -2; PfHsp40 yeast: 1; GDH-TPI counter-1: 7

How did CCCOC(=O)C1=C(C)NC2=C(C(=O)CC(C)(C)C2)C1c1cccnc1 (stereo not given) do in these assays?
PrPC TRFRET: 3; FBA Mtb inh: 36*; PrP 5UTR inh: -14; BJeLR lethal: 2; PfHsp40 yeast: 0; GDH-TPI counter-1: 7; Mtb FBA confirm: active; GDH-TPI counter-2: active

How did Cc1cc(C)n(CCNc2nc3nonc3nc2N2CCCCC2)n1 do in these assays?
PrPC TRFRET: -5; FBA Mtb inh: -8; PrP 5UTR inh: -9; BJeLR lethal: -15; PfHsp40 yeast: -2; GDH-TPI counter-1: 11

What do the screens show for `CCN(CC)c1ccc(/C=N/NC(=O)c2ccc(Br)o2)cc1`?
PrPC TRFRET: 6; FBA Mtb inh: -2; PrP 5UTR inh: -118; BJeLR lethal: 0; PfHsp40 yeast: 0; GDH-TPI counter-1: 22

Results for FC(F)(F)c1ccc2c(c1)NCC1CCCN21 (stereo not given) ?
PrPC TRFRET: -6; FBA Mtb inh: 45*; PrP 5UTR inh: -14; BJeLR lethal: 6; PfHsp40 yeast: -3; GDH-TPI counter-1: 24; Mtb FBA confirm: 54*; GDH-TPI counter-2: 50*

Results for COC(=O)c1sc2cc(C(F)(F)F)cnc2c1-c1ccccn1 ?
PrPC TRFRET: 3; FBA Mtb inh: 2; PrP 5UTR inh: -21; BJeLR lethal: -1; PfHsp40 yeast: 0; GDH-TPI counter-1: 10

What do the screens show for `CCN(CC)C(=O)COc1ccc2c3c(c(=O)oc2c1)CCCC3`?
PrPC TRFRET: 1; FBA Mtb inh: 50*; PrP 5UTR inh: -35; BJeLR lethal: -3; PfHsp40 yeast: 0; GDH-TPI counter-1: 10; Mtb FBA confirm: 40*; GDH-TPI counter-2: 41*

What do the screens show for `Cn1c(/C=N/O)nc2ccccc21`?
PrPC TRFRET: 5; FBA Mtb inh: 52*; PrP 5UTR inh: -22; BJeLR lethal: -9; PfHsp40 yeast: -1; GDH-TPI counter-1: 4; Mtb FBA confirm: 21; GDH-TPI counter-2: 10*

What do the screens show for `CSCCC(NC(=O)c1ccc(Cl)cc1)C(=O)O` (stereo not given)?
PrPC TRFRET: -2; FBA Mtb inh: 4; PrP 5UTR inh: -34; BJeLR lethal: 6; PfHsp40 yeast: 0; GDH-TPI counter-1: 2

Results for O=C(Nc1ccc(Br)cc1)OC1CC2CC1[C@H]1CCCCN1[C@H]2Cc1ccccc1 (stereo not given in full) ?
PrPC TRFRET: 3

Results for CC(=O)Nc1cccc(-c2cn3ccccc3n2)c1 ?
PrPC TRFRET: -4; FBA Mtb inh: 43*; PrP 5UTR inh: -27; BJeLR lethal: 2; PfHsp40 yeast: 1; GDH-TPI counter-1: 8; Mtb FBA confirm: 40*; GDH-TPI counter-2: 41*

What do the screens show for `COC(=O)c1cc(-c2c(C)oc3cc(O)ccc3c2=O)c(C)o1`?
PrPC TRFRET: 0; FBA Mtb inh: 76*; PrP 5UTR inh: -19; BJeLR lethal: -2; PfHsp40 yeast: -1; GDH-TPI counter-1: 29; Mtb FBA confirm: 29*; GDH-TPI counter-2: 32*

What do the screens show for `Cc1cccn2c(=O)c3cc(C(=O)NCc4ccco4)c(=N)n(C4CCCC4)c3nc12`?
PrPC TRFRET: -12; FBA Mtb inh: 90*; PrP 5UTR inh: -24; BJeLR lethal: 6; PfHsp40 yeast: 0; GDH-TPI counter-1: 13; Mtb FBA confirm: 78*; GDH-TPI counter-2: 63*

What do the screens show for `COc1cc2cc(CN(Cc3nnnn3Cc3ccco3)C3CCCCC3)c(=O)[nH]c2cc1OC`?
PrPC TRFRET: -4; FBA Mtb inh: 40*; PrP 5UTR inh: -2; BJeLR lethal: -1; PfHsp40 yeast: 0; GDH-TPI counter-1: 9; Mtb FBA confirm: 63*; GDH-TPI counter-2: 53*

How did CCOC(=O)c1cc2cc(OC)ccc2[nH]1 do in these assays?
PrPC TRFRET: 6; FBA Mtb inh: 41*; PrP 5UTR inh: -95; BJeLR lethal: 3; PfHsp40 yeast: 1; GDH-TPI counter-1: 5; Mtb FBA confirm: 45*; GDH-TPI counter-2: 42*

Results for Cc1ccc(CNC(=O)CN(C(=O)C2(C)CC(=O)N=C3C=CC=CN32)c2cc(C)ccc2C)cc1 (stereo not given) ?
PrPC TRFRET: -3; FBA Mtb inh: 91*; PrP 5UTR inh: -13; BJeLR lethal: 5; PfHsp40 yeast: 0; GDH-TPI counter-1: 22; Mtb FBA confirm: active; GDH-TPI counter-2: active

How did COC(=O)c1ccc(-c2ccc3c(c2)[C@]2(CCC[C@@H](O)[C@@H]2NC(=O)CCc2ccccc2)C(=O)N3Cc2ccccc2)cc1 do in these assays?
PrPC TRFRET: -6

How did Cc1[nH]nc2c1C(c1ccsc1)C1=C(CC(C)(C)CC1=O)N2 (stereo not given) do in these assays?
PrPC TRFRET: -1; FBA Mtb inh: 55*; PrP 5UTR inh: -14; BJeLR lethal: 7; GDH-TPI counter-1: 23; Mtb FBA confirm: 51*; GDH-TPI counter-2: 38*

How did CCOc1ncccc1C(=O)OCC(=O)N1CCN(S(=O)(=O)c2ccc(Cl)cc2)CC1 do in these assays?
PrPC TRFRET: 1; FBA Mtb inh: -3; PrP 5UTR inh: -41; BJeLR lethal: 1; PfHsp40 yeast: 0; GDH-TPI counter-1: -5

Results for CCOC(=O)Cc1c(C)nc2cc(-c3ccc(Cl)cc3)[nH]n2c1=O ?
PrPC TRFRET: 3; FBA Mtb inh: 1; PrP 5UTR inh: -17; BJeLR lethal: 1; PfHsp40 yeast: -1; GDH-TPI counter-1: 5

Results for COc1cccc(C(Nc2ccccc2)c2ccc3ccc(C)nc3c2O)c1 (stereo not given) ?
PrPC TRFRET: -1

How did CCOC(=O)N1CCC(NC(=O)CSCc2nc(-c3ccc(C)cc3)oc2C)CC1 do in these assays?
PrPC TRFRET: 3; FBA Mtb inh: 51*; PrP 5UTR inh: -26; BJeLR lethal: 0; PfHsp40 yeast: 1; GDH-TPI counter-1: -2; Mtb FBA confirm: 21; GDH-TPI counter-2: 20*

Results for Cc1cc(C)n2nc(NCc3cccc(Br)c3)nc2n1 ?
PrPC TRFRET: 9; FBA Mtb inh: 58*; PrP 5UTR inh: 5; BJeLR lethal: -3; PfHsp40 yeast: 0; GDH-TPI counter-1: 1; Mtb FBA confirm: 70*; GDH-TPI counter-2: 52*

Source: PubChem
